Results from the supplement of paper PMC11732987, “Enantioselective OTUD7B fragment discovery through chemoproteomics screening and high-throughput optimisation” (Communications Chemistry, 2025).

Columns and labels:
Test in all cases: log2 ratio of Biotin-Ahx-Ub-VS probe labelling (fragment/DMSO); higher = less target engagement (more negative = stronger competition), active = hit call of the paper (q ≤ 0.05, log2 ratio ≤ -1)
Details in all cases: compound concentration: 200 uM; treatment time: 3 h
USP34 = USP34 (UniProt Q70CQ2)
USP34, sequence (Q70CQ2 whole entry, the tested form may be a part): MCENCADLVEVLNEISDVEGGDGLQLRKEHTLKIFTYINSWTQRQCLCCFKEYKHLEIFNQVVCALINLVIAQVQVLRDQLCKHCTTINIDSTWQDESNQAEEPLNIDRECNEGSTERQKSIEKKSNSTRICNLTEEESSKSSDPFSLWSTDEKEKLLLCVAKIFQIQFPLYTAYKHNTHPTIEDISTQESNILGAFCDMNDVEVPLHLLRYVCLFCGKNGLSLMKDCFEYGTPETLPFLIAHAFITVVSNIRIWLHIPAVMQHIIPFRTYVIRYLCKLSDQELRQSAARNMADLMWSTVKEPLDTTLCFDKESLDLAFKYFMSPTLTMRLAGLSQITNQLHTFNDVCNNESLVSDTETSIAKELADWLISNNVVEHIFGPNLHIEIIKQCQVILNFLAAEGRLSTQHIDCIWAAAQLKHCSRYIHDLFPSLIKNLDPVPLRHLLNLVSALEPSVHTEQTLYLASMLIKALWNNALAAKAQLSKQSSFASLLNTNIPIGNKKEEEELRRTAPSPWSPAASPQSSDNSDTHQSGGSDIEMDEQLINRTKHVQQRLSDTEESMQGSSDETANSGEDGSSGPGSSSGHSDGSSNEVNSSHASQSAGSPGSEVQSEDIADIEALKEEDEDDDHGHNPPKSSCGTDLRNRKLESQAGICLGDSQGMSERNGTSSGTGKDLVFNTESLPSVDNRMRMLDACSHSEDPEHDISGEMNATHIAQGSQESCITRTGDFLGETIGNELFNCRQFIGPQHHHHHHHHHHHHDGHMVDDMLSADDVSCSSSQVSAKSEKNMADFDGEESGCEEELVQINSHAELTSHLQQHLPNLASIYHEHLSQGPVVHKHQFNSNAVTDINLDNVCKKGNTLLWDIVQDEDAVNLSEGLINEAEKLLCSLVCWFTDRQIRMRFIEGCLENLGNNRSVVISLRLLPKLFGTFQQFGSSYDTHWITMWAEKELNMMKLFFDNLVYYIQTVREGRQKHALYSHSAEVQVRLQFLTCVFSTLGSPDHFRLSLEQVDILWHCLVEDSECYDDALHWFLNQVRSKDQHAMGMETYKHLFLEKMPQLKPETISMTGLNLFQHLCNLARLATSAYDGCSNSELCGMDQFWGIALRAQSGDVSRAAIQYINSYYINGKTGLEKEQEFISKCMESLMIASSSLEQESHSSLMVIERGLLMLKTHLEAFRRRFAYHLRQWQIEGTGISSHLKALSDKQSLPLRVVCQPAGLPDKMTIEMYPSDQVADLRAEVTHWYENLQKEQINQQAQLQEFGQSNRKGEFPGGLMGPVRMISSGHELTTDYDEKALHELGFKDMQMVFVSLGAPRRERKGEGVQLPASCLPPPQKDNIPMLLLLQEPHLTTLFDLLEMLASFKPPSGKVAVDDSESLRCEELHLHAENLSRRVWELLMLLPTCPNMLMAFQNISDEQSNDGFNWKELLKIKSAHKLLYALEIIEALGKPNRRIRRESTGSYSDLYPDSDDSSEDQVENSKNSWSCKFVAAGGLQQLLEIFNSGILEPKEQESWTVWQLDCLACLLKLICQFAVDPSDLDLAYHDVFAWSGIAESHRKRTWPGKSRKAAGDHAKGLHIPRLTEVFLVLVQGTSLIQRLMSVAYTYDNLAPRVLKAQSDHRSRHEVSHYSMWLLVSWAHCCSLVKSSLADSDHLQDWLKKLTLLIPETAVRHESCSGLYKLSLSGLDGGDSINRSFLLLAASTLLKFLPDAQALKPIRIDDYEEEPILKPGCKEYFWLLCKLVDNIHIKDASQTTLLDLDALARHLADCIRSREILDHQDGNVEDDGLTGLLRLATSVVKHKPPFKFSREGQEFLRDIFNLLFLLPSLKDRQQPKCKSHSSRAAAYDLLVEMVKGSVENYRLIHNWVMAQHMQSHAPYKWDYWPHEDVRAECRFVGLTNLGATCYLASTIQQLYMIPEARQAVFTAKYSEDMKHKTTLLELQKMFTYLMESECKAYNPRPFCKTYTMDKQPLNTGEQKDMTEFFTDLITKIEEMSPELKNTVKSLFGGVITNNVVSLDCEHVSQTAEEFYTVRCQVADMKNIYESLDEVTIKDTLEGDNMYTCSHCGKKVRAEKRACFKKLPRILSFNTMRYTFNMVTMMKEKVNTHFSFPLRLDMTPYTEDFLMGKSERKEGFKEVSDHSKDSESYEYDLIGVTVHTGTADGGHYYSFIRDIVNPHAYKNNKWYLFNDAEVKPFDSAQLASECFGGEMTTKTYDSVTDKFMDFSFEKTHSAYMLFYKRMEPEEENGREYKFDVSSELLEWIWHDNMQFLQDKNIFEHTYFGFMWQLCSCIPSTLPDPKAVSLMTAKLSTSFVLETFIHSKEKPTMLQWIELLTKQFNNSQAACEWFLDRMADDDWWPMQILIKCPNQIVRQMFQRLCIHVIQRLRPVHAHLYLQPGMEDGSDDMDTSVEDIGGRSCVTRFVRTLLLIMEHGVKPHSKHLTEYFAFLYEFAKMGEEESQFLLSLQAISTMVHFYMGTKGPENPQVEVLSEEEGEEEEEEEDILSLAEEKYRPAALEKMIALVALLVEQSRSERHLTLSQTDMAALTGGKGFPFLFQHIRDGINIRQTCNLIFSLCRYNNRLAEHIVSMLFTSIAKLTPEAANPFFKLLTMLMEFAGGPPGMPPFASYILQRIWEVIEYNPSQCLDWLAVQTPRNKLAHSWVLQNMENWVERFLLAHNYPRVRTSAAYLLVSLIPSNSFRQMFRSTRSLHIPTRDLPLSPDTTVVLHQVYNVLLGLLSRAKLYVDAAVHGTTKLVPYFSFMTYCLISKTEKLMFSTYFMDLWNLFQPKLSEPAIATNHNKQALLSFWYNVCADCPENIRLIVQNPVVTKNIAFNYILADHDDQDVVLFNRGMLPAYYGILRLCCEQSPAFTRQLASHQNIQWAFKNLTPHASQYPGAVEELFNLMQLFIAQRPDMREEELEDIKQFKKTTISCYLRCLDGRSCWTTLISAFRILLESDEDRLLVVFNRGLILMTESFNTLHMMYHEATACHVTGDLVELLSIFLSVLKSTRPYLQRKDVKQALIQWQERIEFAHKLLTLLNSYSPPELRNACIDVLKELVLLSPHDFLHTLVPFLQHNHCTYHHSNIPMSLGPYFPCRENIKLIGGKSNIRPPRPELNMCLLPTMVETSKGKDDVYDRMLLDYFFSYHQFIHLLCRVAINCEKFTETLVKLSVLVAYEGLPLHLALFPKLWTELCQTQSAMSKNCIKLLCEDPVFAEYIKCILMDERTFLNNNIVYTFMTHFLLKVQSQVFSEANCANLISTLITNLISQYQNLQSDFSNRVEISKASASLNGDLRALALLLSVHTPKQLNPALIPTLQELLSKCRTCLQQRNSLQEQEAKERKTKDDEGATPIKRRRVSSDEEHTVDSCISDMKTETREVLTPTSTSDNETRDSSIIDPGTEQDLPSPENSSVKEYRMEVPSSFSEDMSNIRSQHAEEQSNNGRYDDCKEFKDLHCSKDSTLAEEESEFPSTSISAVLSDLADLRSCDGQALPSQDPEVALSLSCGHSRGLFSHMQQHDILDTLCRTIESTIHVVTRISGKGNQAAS
In short: (§1)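 Labelling with Biotin-Ahx-Ub-VS (0.5 µM final, 1 h) followed a 3 h triplicate treatment of HEK293T lysate (495 µg per sample, Tris/CHAPS/IGEPAL buffer with protease inhibitors) with fragment at 200 µM or vehicle. Labelled DUBs were NeutrAvidin-enriched, digested with LysC and trypsin, and run by diaPASEF LC-MS/MS. The values, average log2 fragment/vehicle ratios by unpaired t-test, come from global-median-normalised Spectronaut label-free quantities. Proteins with ≥2 unique peptides were used.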

USP36 = molecular target: T1, USP36 (UniProt Q9P275)
T1 sequence (whole entry): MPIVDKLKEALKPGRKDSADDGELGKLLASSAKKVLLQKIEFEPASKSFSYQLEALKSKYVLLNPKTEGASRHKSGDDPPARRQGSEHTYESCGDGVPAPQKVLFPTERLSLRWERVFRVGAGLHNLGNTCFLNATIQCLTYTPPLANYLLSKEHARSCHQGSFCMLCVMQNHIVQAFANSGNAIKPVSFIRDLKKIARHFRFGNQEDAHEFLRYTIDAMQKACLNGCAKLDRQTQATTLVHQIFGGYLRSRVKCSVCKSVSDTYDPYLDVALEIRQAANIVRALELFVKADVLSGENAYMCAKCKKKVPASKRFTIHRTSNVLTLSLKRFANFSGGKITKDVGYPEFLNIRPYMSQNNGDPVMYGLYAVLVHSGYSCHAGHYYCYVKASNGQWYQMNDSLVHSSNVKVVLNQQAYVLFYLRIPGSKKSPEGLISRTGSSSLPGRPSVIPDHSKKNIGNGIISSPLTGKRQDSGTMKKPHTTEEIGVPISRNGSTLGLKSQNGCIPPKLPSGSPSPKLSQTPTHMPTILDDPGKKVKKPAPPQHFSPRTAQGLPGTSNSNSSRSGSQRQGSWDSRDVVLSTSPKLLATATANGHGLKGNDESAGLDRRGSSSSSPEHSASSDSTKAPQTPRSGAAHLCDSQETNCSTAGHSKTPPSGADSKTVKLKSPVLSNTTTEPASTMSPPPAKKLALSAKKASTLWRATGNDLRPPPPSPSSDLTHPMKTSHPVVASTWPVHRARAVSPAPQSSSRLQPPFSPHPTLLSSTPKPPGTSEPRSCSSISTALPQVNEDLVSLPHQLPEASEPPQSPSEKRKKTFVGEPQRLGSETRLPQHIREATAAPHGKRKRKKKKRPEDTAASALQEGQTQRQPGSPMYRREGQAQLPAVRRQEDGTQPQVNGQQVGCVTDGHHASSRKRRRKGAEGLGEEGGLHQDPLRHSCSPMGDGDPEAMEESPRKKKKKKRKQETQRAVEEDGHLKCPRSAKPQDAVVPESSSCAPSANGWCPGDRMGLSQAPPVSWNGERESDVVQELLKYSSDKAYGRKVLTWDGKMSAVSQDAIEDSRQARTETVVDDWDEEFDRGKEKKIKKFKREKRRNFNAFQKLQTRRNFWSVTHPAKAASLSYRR
In short: as §1

USP38 = molecular target: T2, USP38 (UniProt Q8NB14)
T2 sequence (whole entry): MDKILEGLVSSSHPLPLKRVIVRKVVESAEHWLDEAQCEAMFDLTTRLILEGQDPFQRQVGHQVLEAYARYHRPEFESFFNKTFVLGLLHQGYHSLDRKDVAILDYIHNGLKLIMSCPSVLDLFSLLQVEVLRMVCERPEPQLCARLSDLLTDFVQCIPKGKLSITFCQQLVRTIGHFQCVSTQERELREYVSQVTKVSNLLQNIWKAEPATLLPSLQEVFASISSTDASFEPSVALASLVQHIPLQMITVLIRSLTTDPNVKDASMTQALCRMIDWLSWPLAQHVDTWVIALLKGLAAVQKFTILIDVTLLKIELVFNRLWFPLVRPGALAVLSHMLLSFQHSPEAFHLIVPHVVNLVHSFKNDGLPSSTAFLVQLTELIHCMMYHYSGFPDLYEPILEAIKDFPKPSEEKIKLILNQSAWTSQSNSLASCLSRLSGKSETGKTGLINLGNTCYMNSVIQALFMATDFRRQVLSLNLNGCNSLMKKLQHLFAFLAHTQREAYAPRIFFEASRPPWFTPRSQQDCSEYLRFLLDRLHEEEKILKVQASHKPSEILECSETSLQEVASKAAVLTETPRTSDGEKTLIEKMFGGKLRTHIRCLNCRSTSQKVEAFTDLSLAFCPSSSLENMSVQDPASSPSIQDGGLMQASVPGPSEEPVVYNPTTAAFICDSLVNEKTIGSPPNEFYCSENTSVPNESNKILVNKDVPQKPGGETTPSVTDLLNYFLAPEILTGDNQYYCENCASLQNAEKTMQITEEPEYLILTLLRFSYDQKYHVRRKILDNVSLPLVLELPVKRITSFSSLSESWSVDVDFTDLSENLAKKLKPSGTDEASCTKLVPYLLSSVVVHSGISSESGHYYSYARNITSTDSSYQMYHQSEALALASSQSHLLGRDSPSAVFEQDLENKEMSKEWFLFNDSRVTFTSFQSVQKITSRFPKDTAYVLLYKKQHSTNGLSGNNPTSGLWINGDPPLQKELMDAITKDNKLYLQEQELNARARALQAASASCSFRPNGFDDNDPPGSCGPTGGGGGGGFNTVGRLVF
In short: as §1

USP39 = molecular target: T3, USP39 (UniProt Q53GS9)
T3 sequence (whole entry): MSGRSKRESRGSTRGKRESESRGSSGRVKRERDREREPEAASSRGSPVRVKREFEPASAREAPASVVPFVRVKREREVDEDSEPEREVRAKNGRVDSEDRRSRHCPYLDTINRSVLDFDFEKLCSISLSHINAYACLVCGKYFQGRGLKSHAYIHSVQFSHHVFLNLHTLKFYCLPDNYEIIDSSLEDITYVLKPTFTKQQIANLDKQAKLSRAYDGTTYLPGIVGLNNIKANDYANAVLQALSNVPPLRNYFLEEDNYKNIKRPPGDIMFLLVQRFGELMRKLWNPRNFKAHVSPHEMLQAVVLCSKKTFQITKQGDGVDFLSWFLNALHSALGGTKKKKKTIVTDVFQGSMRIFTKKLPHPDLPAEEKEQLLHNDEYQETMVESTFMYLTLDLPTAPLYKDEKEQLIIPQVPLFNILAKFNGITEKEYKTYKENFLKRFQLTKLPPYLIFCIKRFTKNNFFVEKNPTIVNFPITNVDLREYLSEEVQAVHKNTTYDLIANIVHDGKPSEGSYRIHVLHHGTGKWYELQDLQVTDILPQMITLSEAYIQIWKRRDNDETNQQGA
In short: as §1

USP4 = molecular target: T4, USP4 (UniProt Q13107)
T4 sequence (whole entry): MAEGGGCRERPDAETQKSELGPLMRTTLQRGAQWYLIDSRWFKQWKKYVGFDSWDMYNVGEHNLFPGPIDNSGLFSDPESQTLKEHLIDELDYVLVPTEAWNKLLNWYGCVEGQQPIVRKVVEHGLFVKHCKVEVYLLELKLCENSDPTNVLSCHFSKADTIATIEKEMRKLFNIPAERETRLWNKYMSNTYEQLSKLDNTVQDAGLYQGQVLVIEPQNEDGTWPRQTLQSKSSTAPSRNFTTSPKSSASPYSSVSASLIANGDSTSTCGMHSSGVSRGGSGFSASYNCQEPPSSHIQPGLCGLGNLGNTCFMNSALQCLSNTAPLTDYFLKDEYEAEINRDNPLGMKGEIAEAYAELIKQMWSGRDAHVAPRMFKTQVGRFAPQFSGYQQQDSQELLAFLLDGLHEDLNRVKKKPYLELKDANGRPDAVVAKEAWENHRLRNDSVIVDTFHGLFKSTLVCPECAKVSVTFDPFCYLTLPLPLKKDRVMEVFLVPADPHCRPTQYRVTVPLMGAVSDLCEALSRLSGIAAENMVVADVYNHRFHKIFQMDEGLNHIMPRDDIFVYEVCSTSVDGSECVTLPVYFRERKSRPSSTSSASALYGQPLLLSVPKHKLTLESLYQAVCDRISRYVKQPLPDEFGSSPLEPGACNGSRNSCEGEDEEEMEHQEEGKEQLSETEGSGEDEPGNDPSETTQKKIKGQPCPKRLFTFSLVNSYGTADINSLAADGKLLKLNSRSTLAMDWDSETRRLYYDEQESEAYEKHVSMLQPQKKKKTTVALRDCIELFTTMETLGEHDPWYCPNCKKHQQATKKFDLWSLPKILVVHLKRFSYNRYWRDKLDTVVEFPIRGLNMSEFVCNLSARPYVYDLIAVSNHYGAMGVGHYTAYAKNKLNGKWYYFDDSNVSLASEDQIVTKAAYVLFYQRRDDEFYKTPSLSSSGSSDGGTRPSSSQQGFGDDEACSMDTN
In short: as §1

Measured: log2 ratio of Biotin-Ahx-Ub-VS probe labelling

N#Cc1cnn(-c2ccccc2)c1NC(=O)CCl
inactive: USP34 0.0145 | USP36 -0.28 | USP38 -0.229 | USP39 -0.0134 | USP4 -0.24
